{"source": "ChEMBL document CHEMBL4513216", "about": "“Probing the Open Global Health Chemical Diversity Library for Multistage-Active Starting Points for Next-Generation Antimalarials” (ACS Infect Dis, 2020)", "note": "Hit rate of the full screen: of about 69,000 compounds, about 8,600 (12%) showed an effect of 50% or more. Only a selection was taken, and strong results are over-represented in it overall."}
{"tested_on": "Plasmodium berghei", "test": "Screen against P. berghei liver stage (PbLuc), transformed with Luciferase, at 10uM", "assay_type": "functional, HepG2", "settings": "tested at 10 uM", "units": {"INHIBITION": "%"}}
{"smiles": "CN1CCCN(C(=O)NCc2cc(Br)cs2)CC1", "INHIBITION": -13.935}
{"smiles": "c1cncc(COCc2nnc3n2CCN(CC2CC2)C3)c1", "INHIBITION": -15.7}
{"smiles": "O=C(Nc1cccnc1N1CCSCC1)c1ccc2c(c1)OCO2", "INHIBITION": 49.5}
{"smiles": "CCN(C(=O)CCOC)C(c1ccc(Cl)cc1)c1ccccn1", "note": "(stereo not given)", "INHIBITION": 58.8}
{"smiles": "CCc1cc(=O)n(CC(=O)N2CCCC2)c(-c2ccccc2)n1", "INHIBITION": 4.35}
{"smiles": "CC(=O)N1CCc2nc(N3CCCC3)nc(C)c2C1", "INHIBITION": 34.6}
{"smiles": "CCC(C)(C)C(=O)N1CCN(C2=NCC(C)S2)CC1", "note": "(stereo not given)", "INHIBITION": -87.7}
{"smiles": "C/C=C(\\C)CN1C[C@H](c2cccc(OC)c2)[C@@H](N)C1", "INHIBITION": -0.273}
{"smiles": "O=C(NCCc1c[nH]cn1)c1ccc(S(=O)(=O)NC2CCOC2)cc1", "note": "(stereo not given)", "INHIBITION": 4.68}
{"smiles": "O=S1(=O)NC2(CCCN(CCc3ccccc3)C2)COc2ccccc21", "note": "(stereo not given)", "INHIBITION": 24.2}
{"smiles": "COc1cccc(CNC(=O)c2ccccc2-n2cc(CN)cn2)c1", "INHIBITION": 5.11}
{"smiles": "CC(C)c1nc(CN2CCCC2Cn2cccn2)no1", "note": "(stereo not given)", "INHIBITION": 19.6}
{"smiles": "Cc1cc(CNCC2CNc3ccnn3C2)no1", "note": "(stereo not given)", "INHIBITION": 31}
{"smiles": "COCCn1cnnc1CN(C)c1nc(N)ncc1C", "INHIBITION": 0.897}
{"smiles": "Nc1nc2c(c(N3CCN(C(=O)c4cccs4)CC3)n1)CCCC2", "INHIBITION": 72.5}
{"smiles": "CN(C)c1ncccc1CNS(=O)(=O)c1cc(F)cc(F)c1", "INHIBITION": -10.1}
{"smiles": "CCC(O)CN1CCN(C(=O)c2cnc3n[nH]c(C)c3c2)CC1", "note": "(stereo not given)", "INHIBITION": 12.7}
{"smiles": "CCN(CC)S(=O)(=O)N1CC[C@H](c2ccccc2)[C@H]2NCCCC[C@H]21", "INHIBITION": 47.2}
{"smiles": "Cc1cnn(CCNCC(=O)Nc2ccc(Cl)cn2)c1", "INHIBITION": -106}
{"smiles": "CNC(=O)N1CC[C@@H]2CN(Cc3cccc(OC)c3)S(=O)(=O)[C@@H]2CC1", "INHIBITION": 63.8}
{"smiles": "CN1CCN(C(=O)c2ccc(Cn3cc(Br)cn3)cc2)CC1", "INHIBITION": 30.7}
{"smiles": "Cc1cc(C(=O)N2C[C@H]3CCC[C@@]3(CO)C2)c2ccc(F)cc2n1", "INHIBITION": 58.6}
{"smiles": "CCOCc1nn(CC2CC2)c2c1CN(Cc1ccco1)CC2", "INHIBITION": 12.4}
{"smiles": "COCCN1C(=O)CCC12CCN(C(=O)CNC(C)=O)CC2", "INHIBITION": -49.2}
{"smiles": "CNC(=O)CC1CC2(CCN(c3ncccn3)CC2)c2ccccc21", "note": "(stereo not given)", "INHIBITION": 55.6}
{"smiles": "Cc1ccoc1C(=O)NCc1ccnc(OCC(F)(F)F)c1", "INHIBITION": -23.593}
{"smiles": "c1cc(-c2cnc(NC3CC3)nc2[C@H]2CCCO2)ccn1", "INHIBITION": -12.3}
{"smiles": "CC(C)(C)c1coc([C@@H]2COCCN2Cc2c[nH]cn2)n1", "INHIBITION": 62.8}
{"smiles": "Cc1cc(=O)c(C(=O)N2CCN(C)c3ccccc3C2)c[nH]1", "INHIBITION": 43.9}
{"smiles": "COC(=O)NCC(=O)N1CCCC(c2ncc[nH]2)C1", "note": "(stereo not given)", "INHIBITION": 15.2}
